Experimental data from PubChem BioAssay.
Values without a mark were called inactive. No rule for the calls is given here.

What follows are compounds tested against Pantothenate synthetase (Mycobacterium tuberculosis (strain ATCC 25618 / H37Rv)) (UniProt P9WIL5) (assay: Coupled enzyme confirmation of inhibitors against recombinant Mtb PanC (AID 375;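 also: 0% = full reaction with vehicle and 100% = no enzyme background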)). Conditions: coupled enzyme assay; at 10 µM, active compounds read high.
Sequence of Pantothenate synthetase (Mycobacterium tuberculosis (strain ATCC 25618 / H37Rv)) (P9WIL5 whole entry, looked up): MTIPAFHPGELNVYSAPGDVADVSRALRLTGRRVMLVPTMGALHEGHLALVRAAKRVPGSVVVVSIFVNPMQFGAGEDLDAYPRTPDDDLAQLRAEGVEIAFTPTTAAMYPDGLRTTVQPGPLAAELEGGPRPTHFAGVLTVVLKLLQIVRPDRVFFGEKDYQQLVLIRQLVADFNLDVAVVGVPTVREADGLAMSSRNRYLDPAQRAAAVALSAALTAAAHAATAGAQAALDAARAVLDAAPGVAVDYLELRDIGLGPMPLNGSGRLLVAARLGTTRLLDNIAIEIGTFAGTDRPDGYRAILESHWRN

Compound	inhibition [%]
Cc1nc2nc(Cc3ccccc3)[nH]n2c(=O)c1Cc1ccccc1	5
COc1ccc(-c2noc(CSc3nc(N)c(-c4ccccc4)c(=O)[nH]3)n2)cc1OC	9
CNC(=O)C1C2C=CC3(O2)C1C(=O)N(C1CC1)C3C(=O)NCc1ccc(OC)cc1 (stereo not given)	0
Cc1c(NC(=O)c2ccc(CN3CCc4ccccc4C3)cc2)c(=O)n(-c2ccccc2)n1C	0
O=C(Cc1ccccc1)Nc1nnc(-c2cccs2)s1	0
O=C(Oc1ccc2ccc(OC(=O)N3CCOCC3)cc2c1)N1CCOCC1	0
CCn1cc(C(=O)Nc2cc3c(cc2NC(C)=O)OCCO3)c(=O)c2ccc(C)nc21	1
CCCCc1n[nH]c2c1C(=O)CC(C)(C)C2	0
Cc1cc(C)c2cc(CN(CC3CCCO3)C(=O)NC3CCCCC3)c(=O)[nH]c2c1 (stereo not given)	0
CC(C)OC(=O)CSc1nnc(Cc2ccccc2)n1Cc1ccco1	8
CC1CN(c2nc3ccccc3nc2C(C#N)C(=O)NCc2ccc3c(c2)OCO3)CC(C)O1 (stereo not given)	0
O=C(CCCn1c(=S)[nH]c2cc3c(cc2c1=O)OCO3)N1CCN(c2ccccc2F)CC1	0
CCOC(=O)C1(C)NC(c2ccc(OC)c(OC)c2)C2C(=O)N(CC)C(=O)C21 (stereo not given)	9
Cn1c(=O)c2c3c(sc2n2c(SCc4ccccc4)nnc12)CCCC3	0
C=CCSc1nnc(-c2ccccc2NC(C)=O)c(=O)[nH]1	0
COc1cc2cc(C(c3nnnn3C3CCCC3)N(C)C3CCCCC3)c(=O)[nH]c2cc1OC (stereo not given)	9
COC(=O)c1c(NC(=O)CSc2nnc(-c3cccnc3)n2Cc2ccco2)sc(C)c1C	0
Cc1c(C)[n+](=O)c2c(n1[O-])CCCCC2	1
Nc1cc(N)nc(SCc2ccccc2)n1	0
CC1=CC=CC2=NC(=O)CC(C)(C(=O)N(CC(=O)NC(C)C)C3CCCC3)N12 (stereo not given)	4

Compound	inhibition [%]
Cc1ccc(C2/C(=C(/O)c3cnn(-c4ccccc4)c3C)C(=O)C(=O)N2CCN2CCOCC2)o1 (stereo not given)	1
CCn1cc(C(=O)O)c(=O)c2cc(F)c(N3CCN(C(=O)Nc4ccccc4)CC3)cc21	1
CC[N+](C)(C)c1cccc(O)c1	0
COc1cccc(Nc2nc(=O)[nH]nc2C)c1	8
O=C(C1CCN(S(=O)(=O)Cc2ccccc2)CC1)N1CCN(c2ncccn2)CC1	0
Cc1nc(C)c2c(c1C(F)(F)F)-c1ccccc1C2(F)F	0
CCCS(=O)(=O)Nc1c(C(=O)O)[nH]c2ccccc12	0
Cc1cc(C(F)F)n2ncc(C(=O)NC3CCCCCC3)c2n1	0
CCOC(=O)Cn1nnnc1CN(Cc1ccc(OC)cc1)Cc1cc2cc(C)cc(C)c2[nH]c1=O	3
N#Cc1nc(-c2ccco2)oc1N1CCN(c2cccc(Cl)c2)CC1	6
O=C(c1cnn2c(C(F)F)cc(C3CC3)nc12)N1CCOCC1	1
COc1cccc(CNC(=O)C2CCN(C(=O)N(C)C)CC2)c1	2
CC(=O)C1=C(C)NC(=O)NC1c1cccc(O)c1 (stereo not given)	8
Cc1c(OCC(F)(F)F)ccnc1CS(=O)c1nc2ccccc2[nH]1 (stereo not given)	6
Cc1cc(=O)n2nc(-c3ccccc3)sc2n1	0
CCCCSc1nc2c(cnn2-c2ccc(F)cc2)c(=O)[nH]1	0
COc1ccc(CCNC(=O)C2CC(=O)N(c3ccccc3)C2)cc1OC (stereo not given)	0
CCOC(=O)N1CCC(NC(=O)c2cc3c(=O)n(C)c4ccccc4c3n2C)CC1	0
CCOC(=O)c1nc2sc3c(c2c(=O)[nH]1)CCCC3	0
O=S(=O)(c1cccc2c(S(=O)(=O)N3CCCC3)cccc12)N1CCCC1	0
